Measured values from PubChem BioAssay (NCI).
“And” between values parts separate entries of the source, which are not always exact repeats. Equal entries are not always repeated. The panel holds about 83,000 compounds, 20% with a hit somewhere; the sample as a whole holds those more often.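 Cells were grown in 96-well plates and exposed to the test compound at a single concentration for 48 hours; results are reported as percent growth, with values below 10 considered active.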 The source made the active and inactive calls.

How the values were obtained:
Assay in all cases: NCI-60 one-dose screen, 48 h (100 = growth as untreated, 0 = no growth, -100 = all killed)
Settings in all cases: 10 µM unless noted
[1] = test system: HCT-15 colon
[2] = test system: HT29 colon
[3] = test system: SNB-75 CNS
[4] = test system: SNB-19 CNS
[5] = test system: U251 CNS
[6] = test system: SK-MEL-5 melanoma
[7] = test system: UACC-62 melanoma
[8] = test system: LOX IMVI melanoma
[9] = test system: SK-MEL-28 melanoma
[10] = test system: SK-MEL-2 melanoma
[11] = test system: EKVX NSCLC
[12] = test system: SN12C renal
[13] = test system: UO-31 renal
[14] = test system: TK-10 renal
[15] = test system: ACHN renal
[16] = test system: CAKI-1 renal
[17] = test system: A498 renal
[18] = test system: HL-60(TB) leukemia
[19] = test system: CCRF-CEM leukemia

Measured: growth

COC12CC3(C)C(C4=CC(=O)OC4)CCC3(O)C3CCC4=CC(=O)CCC4(CO1)C32 (stereo not drawn)
inactive: [1] 101% | [2] 103% | [3] 90.6% | [4] 107% | [5] 103% | [6] 106% | [7] 99.6% | [8] 102% | [9] 122% | [10] 24.9% | [11] 103% | [12] 105% | [13] 80.7% | [14] 101% | [15] 96.8% | [16] 105% | [17] 120% | [18] 123% | [19] 116%

CC1(C)N(Nc2ccccc2)C(=O)C2CCCN21 (stereo not drawn)
inactive: [1] 44.5% | [2] 65.7% | [3] 50.7% | [4] 95.4% | [5] 85.2% | [6] 97.5% | [7] 21.7% | [9] 79% | [10] 84% | [11] 74.4% | [12] 91.5% | [13] 32.2% | [14] 59.6% | [15] 21% | [17] 96.5% | [19] 18.5%
active: [8] 6.21% | [16] 6.09% | [18] -31.4%

O=NN1CCCCC1
inactive: [1] 106% | [2] 103% | [3] 82.6% | [4] 97.8% | [5] 111% | [6] 106% | [7] 97.1% | [8] 100% | [9] 110% | [10] 105% | [11] 126% | [12] 98.7% | [13] 98.8% | [16] 107% | [17] 88.1% | [18] 110% | [19] 104%

O=S(=O)(c1ccc(O)cc1)c1ccccc1O
inactive: [1] 108% | [2] 112% | [3] 96.7% | [4] 104% | [5] 107% | [6] 102% | [7] 98.2% | [9] 105% | [10] 104% | [11] 107% | [12] 101% | [14] 107% | [15] 98.7% | [16] 96.2% | [17] 97% | [18] 106% | [19] 88.6%

O=C(Cc1ccccc1)c1ccccc1
inactive: [1] 102% | [2] 106% | [3] 86.8% | [4] 109% | [5] 94.5% | [6] 99.6% | [7] 111% | [9] 113% | [10] 110% | [11] 103% | [12] 106% | [13] 90.2% | [14] 95.5% | [15] 107% | [16] 101% | [17] 63.6% | [18] 103%
active: [19] 7.63%

C[C@]12CCc3sc(Nc4ccc(OC(F)(F)F)cc4)nc3C1=CC[C@@H]1[C@@H]2CC[C@]2(C)C(=O)CC[C@@H]12
active: [19] 5.05%
inactive: [1] 38.3% | [2] 13% | [3] 68.6% | [4] 56.5% | [5] 34.1% | [6] 95.9% | [7] 63.4% | [8] 34.8% | [9] 65.3% | [10] 61.8% | [11] 78.4% | [12] 71.2% | [13] 54.3% | [14] 98.2% | [15] 71.6% | [16] 60.4% | [17] 75% | [18] 44%

C[C@]12CC[C@H]3[C@@H](C[C@@H]4SC(Nc5cccc(F)c5)=N[C@@]45CC(=O)CC[C@]35C)[C@@H]1CCC2=O
inactive: [3] 18.7% | [4] 62.8% | [5] 15.7% | [6] 32.1% | [7] 37.5% | [9] 39.4% | [10] 21.8% | [11] 46.4% | [12] 28.5% | [16] 50.5% | [17] 22.9%
active: [1] 6.88% | [2] -3.32% | [8] 6.22% | [13] -26.9% | [15] 1.56% | [18] 8.58% | [19] 4.95%

COc1cc2c(c(OC)c1OC)-c1ccc(O)cc1[C@@H](NC(C)=O)CC2
20.6% (inactive) and -8.81% (active): [19]
-5.9% (active) and 16.1% (inactive): [16]
active: [1] 4.26% and 6.32% | [2] 5.06% | [6] -24.2% and -61.7% | [17] -12.9% | [18] -13.2% and -32.3%
inactive: [3] 12.7% and 14.9% | [4] 27.8% and 26.4% | [5] 22.5% and 18.3% | [7] 45.6% and 24.4% | [9] 52.3% and 40% | [10] 41.3% | [11] 44% and 22.6% | [12] 29.1% and 26.9% | [13] 25.5% and 33.2% | [14] 11.1% and 38.5% | [15] 24.8% and 25.8%

O=C(NC(Cl)=C(Cl)Cl)P(=O)(c1ccccc1)c1ccccc1
inactive: [1] 105% | [2] 112% | [3] 92.3% | [4] 96.1% | [5] 95.5% | [6] 98.5% | [7] 102% | [8] 101% | [9] 99.6% | [12] 107% | [13] 95.8% | [14] 118% | [15] 112% | [16] 85.7% | [17] 102% | [18] 110% | [19] 98.6%

O=[N+]([O-])c1cc(Br)c(O)c(Br)c1
inactive: [1] 100% | [2] 95.6% | [3] 102% | [4] 102% | [5] 99.8% | [6] 98% | [7] 105% | [9] 120% | [10] 108% | [12] 106% | [13] 87.5% | [16] 108% | [17] 70.1% | [18] 119% | [19] 100%

CN(C)c1ccc([N+](=O)[O-])c([N+](=O)[O-])c1
-35% (active) and 87.6% (inactive): [16]
inactive: [1] 110% and 100% | [2] 109% and 102% | [3] 93% and 86.4% | [4] 106% and 102% | [5] 101% and 96.9% | [6] 101% and 97% | [7] 97.6% and 90.3% | [8] 93% | [9] 104% | [10] 90% and 103% | [11] 96% and 96.2% | [12] 105% and 97.7% | [13] 117% and 84.7% | [14] 135% and 114% | [15] 98.1% and 106% | [17] 109% | [18] 66.7% and 88.1% | [19] 80.9% and 94.2%

COc1ccn(C)c(=O)c1C#N
inactive: [1] 101% | [2] 78.8% | [3] 114% | [4] 109% | [5] 92% | [6] 98% | [7] 95.9% | [8] 97% | [9] 106% | [10] 72.9% | [11] 105% | [12] 105% | [13] 87.2% | [15] 102% | [16] 100% | [17] 86.2% | [18] 104% | [19] 120%

COc1c(O)cc2c(c1OC)-c1ccc(SC)c(=O)cc1C(NC(C)=O)CC2 (stereo not drawn)
active: [1] -40.6% | [2] -18.9% | [3] -13.2% | [5] 5.68% | [6] -28.2% | [15] 3.04% | [17] 7.2% | [18] -32.6%
inactive: [4] 18.5% | [7] 18.6% | [8] 15.4% | [10] 59.8% | [11] 41.9% | [12] 48.7% | [13] 16.2% | [14] 48.7% | [16] 19.3%

COc1ccc(CN)cc1OC
inactive: [1] 103% and 100% | [2] 107% | [3] 113% and 93.3% | [4] 104% and 103% | [5] 112% and 97.6% | [6] 115% | [7] 111% and 100% | [8] 98.2% and 94.2% | [9] 110% and 116% | [10] 112% | [11] 121% | [12] 98.7% and 98.1% | [13] 96.8% and 82.6% | [14] 127% and 115% | [15] 103% and 95.9% | [16] 101% | [17] 124% and 85% | [18] 98% | [19] 116% and 97.7%

COc1ccc(O)c2c(=O)c3c(OC)cc4c(c3oc12)[C@@H]1C=CO[C@@H]1O4
active: [7] 7.2% | [10] 6.45% | [11] 6.71% | [15] 5.59%
inactive: [1] 53.3% | [2] 54.3% | [3] 38.5% | [4] 81% | [5] 73.4% | [6] 25.9% | [9] 98.2% | [12] 73.1% | [13] 51.9% | [14] 36.8% | [16] 35.9% | [17] 87% | [18] 65.8% | [19] 92.6%
